# “And” between values parts separate entries of the source, which are not always exact repeats. Identical values can stand only once. Counter-ions that a name gives are not always drawn. Hit rate of the full screen: of about 5,800 compounds, about 620 (11%) showed activity. This is one part of a sample in which actives are shown more often than they occur. Unmarked numbers belong to inactive results.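 The calls were made as follows: active = score above a cut-off or among the top three wells of a plate; in these data no inactive exceeds 0.85.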
# Tested on: primary human hepatic stellate cells (donor 1)
# Assay: scaled lipid accumulation score (0 = DMSO-like, 1 = nortriptyline-like); higher = stronger HSC inactivation (lipid re-accumulation), active = hit call of the paper
# Settings: 48 h
# [1] = library stock concentration: 10 mM
# [2] = library stock concentration: 1 mM
# [3] = library stock concentration: 3.33 mM
# [4] = library stock concentration: 400 uM
# [5] = library stock concentration: 2 mM
# [6] = library stock concentration: 80 uM
compound,measurement,setting,value
CSc1ccc2c(c1)C(N1CCN(C)CC1)Cc1ccccc1S2 (stereo not given) [Methiothepin mesylate],scaled lipid accumulation score,[1],0.774
CSc1ccc2c(c1)C(N1CCN(C)CC1)Cc1ccccc1S2.O=C(O)/C=C\C(=O)O (stereo not given) [Methiothepin maleate],scaled lipid accumulation score,[1],1.41 (active)
CSc1ccc2c(c1)C(N1CCN(C)CC1)Cc1ccccc1S2 (stereo not given) [Methiothepin maleate],scaled lipid accumulation score,,0.829
CCCCCC(O)C=CC1C(O)CC(=O)C1CC=CCCCC(=O)O (stereo not given) [8-iso Prostaglandin E2],scaled lipid accumulation score,[2],≤ 0
CO[C@H]1C[C@H](O[C@H]2[C@H](C)O[C@@H](O[C@@H]3/C(C)=C/C[C@@H]4C[C@@H](C[C@]5(C=C[C@H](C)[C@@H](C6CCCCC6)O5)O4)OC(=O)[C@@H]4C=C(C)[C@@H](O)[C@H]5OC/C(=C\C=C\[C@@H]3C)[C@]54O)C[C@@H]2OC)O[C@@H](C)[C@@H]1O,scaled lipid accumulation score,[1],0.081
"CCCCC[C@H](O)CC[C@H]1[C@H](O)CC(=O)[C@@H]1CCCCCCC(=O)O [13,14-Dihydro-PGE1]",scaled lipid accumulation score,[2],≤ -0.021
CNc1nccc(-c2cccnc2Oc2cc(C(=O)Nc3cccc(C(F)(F)F)c3)ccc2C)n1 [listing 1 of 2 here],scaled lipid accumulation score,[1],1.13 (active)
Cc1cn(-c2cc(NC(=O)c3ccc(C)c(Nc4nccc(-c5cccnc5)n4)c3)cc(C(F)(F)F)c2)cn1 [Nilotinib (AMN-107)],scaled lipid accumulation score,[3],0.438
same,scaled lipid accumulation score,[1],0.668
"Cc1cn(-c2cc(NC(=O)c3ccc(C)c(Nc4nccc(-c5cccnc5)n4)c3)cc(C(F)(F)F)c2)cn1 [Nilotinib (AMN107, Tasigna) (0.4 mM)]",scaled lipid accumulation score,[4],0.053
CNc1nccc(-c2cccnc2Oc2cc(C(=O)Nc3cccc(C(F)(F)F)c3)ccc2C)n1 [listing 2 of 2 here],scaled lipid accumulation score,[4],≤ -0.005
same,scaled lipid accumulation score,[5],≤ -0.005
"Cc1cn(-c2cc(NC(=O)c3ccc(C)c(Nc4nccc(-c5cccnc5)n4)c3)cc(C(F)(F)F)c2)cn1 [Nilotinib (AMN107, Tasigna) (2 mM)]",scaled lipid accumulation score,[5],≤ -0.005
"Cc1cn(-c2cc(NC(=O)c3ccc(C)c(Nc4nccc(-c5cccnc5)n4)c3)cc(C(F)(F)F)c2)cn1 [Nilotinib (AMN107, Tasigna) (10 mM)]",scaled lipid accumulation score,[1],0.552
Cc1cn(-c2cc(NC(=O)c3ccc(C)c(Nc4nccc(-c5cccnc5)n4)c3)cc(C(F)(F)F)c2)cn1,scaled lipid accumulation score,[6],≤ -0.009
same,scaled lipid accumulation score,[4],0.035
same,scaled lipid accumulation score,[5],≤ -0.009
same,scaled lipid accumulation score,[1],≤ -0.008
O=C(O)CCCCC1CCSS1 (racemic) [DL-.alpha.-Lipoic Acid],scaled lipid accumulation score,[2],≤ 0
C[C@H]1C[C@H]2[C@@H]3CCC4=CC(=O)C=C[C@]4(C)[C@@]3(F)[C@@H](O)C[C@]2(C)[C@@]1(O)C(=O)COP(=O)(O)O,scaled lipid accumulation score,[1],≤ 0
CC(C)CCN1c2nc(Nc3cc(F)c(O)c(F)c3)ncc2N(C)C(=O)C1C (stereo not given),scaled lipid accumulation score,[6],≤ -0.001
same,scaled lipid accumulation score,[4],≤ -0.001 and ≤ -0.005
same,scaled lipid accumulation score,[5],≤ -0.001 and 0.123
same,scaled lipid accumulation score,[3],≤ 0
same,scaled lipid accumulation score,[1],≤ 0 and ≤ -0.001 and 0.36
CC[C@@H]1C(=O)N(C)c2cnc(Nc3ccc(C(=O)N[C@H]4CC[C@H](N5CCN(CC6CC6)CC5)CC4)cc3OC)nc2N1C(C)C [Volasertib] [listing 1 of 2 here],scaled lipid accumulation score,[1],1.17 (active)
COc1cc(C(=O)NC2CCN(C)CC2)ccc1Nc1ncc2c(n1)N(C1CCCC1)CCC(=O)N2C(C)C [listing 1 of 2 here],scaled lipid accumulation score,[6],≤ 0
same,scaled lipid accumulation score,[4],≤ 0
same,scaled lipid accumulation score,[5],0.132
COc1cc(C(=O)NC2CCN(C)CC2)ccc1Nc1ncc2c(n1)N(C1CCCC1)C(C)CC(=O)N2C (stereo not given),scaled lipid accumulation score,[6],≤ 0
same,scaled lipid accumulation score,[4],≤ 0
same,scaled lipid accumulation score,[5],0.177
same,scaled lipid accumulation score,[1],0.428
COc1cc(C(=O)NC2CCN(C)CC2)ccc1Nc1ncc2c(n1)N(C1CCCC1)CCC(=O)N2C(C)C [listing 2 of 2 here],scaled lipid accumulation score,[1],0.868 (active)
CCOc1cc(N2CCC(O)CC2)ccc1Nc1ncc2c(n1)N(C)c1ccccc1C(=O)N2C,scaled lipid accumulation score,[6],≤ -0.009
same,scaled lipid accumulation score,[4],0.026
same,scaled lipid accumulation score,[5],≤ -0.009
same,scaled lipid accumulation score,[3],≤ -0.009
same,scaled lipid accumulation score,[1],0.473 and 0.012
CC[C@@H]1C(=O)N(C)c2cnc(Nc3ccc(C(=O)NC4CCN(C)CC4)cc3OC)nc2N1C1CCCC1 [listing 1 of 2 here],scaled lipid accumulation score,[4],1.02 (active)
COc1cc(C(=O)NC2CCN(C)CC2)ccc1Nc1ncc2c(n1)N(C1CCCC1)CC(F)(F)C(=O)N2C,scaled lipid accumulation score,[3],0.271
same,scaled lipid accumulation score,[1],0.722
CC[C@@H]1C(=O)N(C)c2cnc(Nc3ccc(C(=O)NC4CCN(C)CC4)cc3OC)nc2N1C1CCCC1 [listing 2 of 2 here],scaled lipid accumulation score,[6],0.007
same,scaled lipid accumulation score,[4],0.527
same,scaled lipid accumulation score,[5],0.722 and 0.628
same,scaled lipid accumulation score,[3],0.569
same,scaled lipid accumulation score,[1],0.749 and 0.538 and 0.259
CC[C@@H]1C(=O)N(C)c2cnc(Nc3ccc(C(=O)N[C@H]4CC[C@H](N5CCN(CC6CC6)CC5)CC4)cc3OC)nc2N1C(C)C [Volasertib] [listing 2 of 2 here],scaled lipid accumulation score,[6],0.154
same,scaled lipid accumulation score,[4],0.358
same,scaled lipid accumulation score,[5],0.451
CC[C@@H]1C(=O)N(C)c2cnc(Nc3ccc(C(=O)N[C@H]4CC[C@H](N5CCN(CC6CC6)CC5)CC4)cc3OC)nc2N1C(C)C [Volasertib (BI 6727)],scaled lipid accumulation score,[3],0.97 (active)
same,scaled lipid accumulation score,[1],0.916 (active)
CC(=O)Nc1cccc(-n2c(=O)n(C3CC3)c(=O)c3c(Nc4ccc(I)cc4F)n(C)c(=O)c(C)c32)c1,scaled lipid accumulation score,[6],≤ -0.009
same,scaled lipid accumulation score,[4],≤ -0.003
same,scaled lipid accumulation score,[5],0.049
same,scaled lipid accumulation score,[3],≤ 0
same,scaled lipid accumulation score,[1],≤ 0 and 0.058
O=C(N/N=C/c1ccc(O)c(O)c1)c1cc2ccccc2cc1O [Dynasore],scaled lipid accumulation score,[3],≤ -0.009
same,scaled lipid accumulation score,[1],0.182
"CN=C(N)NCCC[C@H](N)C(=O)O [L-Ornithine, N5-[imino(methylamino)methyl]-[CAS]]",scaled lipid accumulation score,[1],≤ 0
O=C(O[C@H]1[C@H](Oc2ccccc2COC(=O)C2(O)C=CCCC2=O)O[C@H](CO)[C@@H](O)[C@@H]1O)c1ccccc1 (stereo not given in full),scaled lipid accumulation score,[1],≤ 0
COc1cccc(OC)c1OCCNCC1COc2ccccc2O1 (stereo not given) [WB 4101 hydrochloride],scaled lipid accumulation score,[1],0.337
COc1cccc(OC)c1OCCNCC1COc2ccccc2O1 (stereo not given) [WB-4101 hydrochloride],scaled lipid accumulation score,[1],0.182
CCCCC[C@@H](O)/C=C/[C@H]1[C@H](C/C=C\CCCC(=O)O)[C@H](O)C[C@@H]1O [ent-Prostaglandin F2.alpha.],scaled lipid accumulation score,[2],≤ 0
CCOC(=O)/C=C/[C@H](CC(C)C)NC(=O)[C@H](CO)NC(=O)[C@@H](NC(=O)c1cccc(O)c1C)C(C)C,scaled lipid accumulation score,[2],≤ 0
C[C@@H]1C(=O)NC2=Nc3cccc(Cl)c3CN21 [Quazinone],scaled lipid accumulation score,[1],≤ 0
N=C1C=CC(=C(c2ccc(N)cc2)c2ccc(N)cc2)C=C1 [Pararosaniline pamoate],scaled lipid accumulation score,library stock concentration: 3 mM,0.375
same,scaled lipid accumulation score,[1],0.435
C=CC(=O)Nc1cccc(Nc2nc(NC3CCC(N(C)C)CC3)nc3c2ncn3C(C)C)c1 (stereo not given),scaled lipid accumulation score,[6],≤ 0
same,scaled lipid accumulation score,[4],≤ 0
same,scaled lipid accumulation score,[5],≤ 0
same,scaled lipid accumulation score,[1],0.782
CCCCC[C@H](O)/C=C/[C@H]1C=CC(=O)[C@@H]1CCCCCCC(=O)OCC [Prostaglandin A1 ethyl ester],scaled lipid accumulation score,[2],≤ 0
NC(N)=O,scaled lipid accumulation score,[1],≤ 0
same,scaled lipid accumulation score,library stock concentration: 33.3 mM,≤ 0
CC/C=C\C/C=C\C/C=C\C/C=C\CCCCC(=O)O [Stearidonic Acid],scaled lipid accumulation score,[2],≤ 0
C=C1C[C@H](O)[C@H](C/C=C\CCCC(=O)O)[C@H]1/C=C/C(=O)CCCCC [11-deoxy-11-methylene-15-keto Prostaglandin D2],scaled lipid accumulation score,[2],≤ 0
COc1cc(N2CCC(N)CC2)ccc1Nc1ncc(Cl)c(-c2c[nH]c3ccccc23)n1,scaled lipid accumulation score,[3],0.146
same,scaled lipid accumulation score,[1],0.238
COc1cc(N2CCC(N3CCN(C)CC3)CC2)ccc1Nc1ncc(Cl)c(-c2c[nH]c3ccccc23)n1 [listing 1 of 2 here],scaled lipid accumulation score,[5],0.981 (active)
same,scaled lipid accumulation score,[1],0.967 (active)
COc1cc(C(=O)N2CCC(N3CCN(C)CC3)CC2)ccc1Nc1ncc2c(n1)N(C)c1ccccc1C(=O)N2C [listing 1 of 2 here],scaled lipid accumulation score,[6],≤ 0
same,scaled lipid accumulation score,[4],0.015
same,scaled lipid accumulation score,[5],0.329
COc1cc(N2CCN(C)CC2)ccc1Nc1ncc2c(n1)N(C)c1ccccc1C(=O)N2C,scaled lipid accumulation score,[6],0.087
same,scaled lipid accumulation score,[4],0.062
same,scaled lipid accumulation score,[5],0.241
same,scaled lipid accumulation score,[1],0.703
COc1cc(N2CCC(N3CCN(C)CC3)CC2)ccc1Nc1ncc(Cl)c(-c2c[nH]c3ccccc23)n1 [listing 2 of 2 here],scaled lipid accumulation score,[6],0.057
same,scaled lipid accumulation score,[4],0.358
COc1cc(C(=O)N2CCC(N3CCN(C)CC3)CC2)ccc1Nc1ncc2c(n1)N(C)c1ccccc1C(=O)N2C [listing 2 of 2 here],scaled lipid accumulation score,[1],0.929 (active)
CCCCCCCCCCCCCCC(F)C(=O)O (stereo not given) [2-Fluoropalmitic Acid],scaled lipid accumulation score,[2],≤ 0
CCCCCCCCCCCCCCC(F)C(=O)O (stereo not given) [2-Fluoropalmitic acid],scaled lipid accumulation score,[2],≤ -0.021
CCCCCC(=O)/C=C/[C@H]1[C@H](O)CC(=O)[C@@H]1C/C=C\CCCC(=O)O [15-keto Prostaglandin E2],scaled lipid accumulation score,[2],≤ 0
CO[C@@H]1[C@@H](O[C@@H]2O[C@H](C)[C@@H](O[C@H]3C[C@@](C)(O)[C@@H](OC(=O)CC(C)C)[C@H](C)O3)[C@H](N(C)C)[C@H]2O)[C@@H](CC=O)C[C@@H](C)[C@@H](O)/C=C/C=C/C[C@@H](C)OC(=O)C[C@H]1O,scaled lipid accumulation score,[1],0.014
